# Source: PubChem BioAssay AID463173 (ICCB-Longwood Screening Facility, Harvard Medical School, 2010)
# Screen size: about 52,000 compounds; about 4,300 (8.3%) were called active. The full list was thinned out, with actives kept by preference. A number with no mark means an inactive call. No stated cut-off is given here; in the data, active means survival mostly below about 52% (no sharp cut-off); inactive means mostly above about 56%.
# Test system: DeltatarO mutant
# Experiment: S. aureus survival, RN4220 and DeltatarO strains – OD600, teichoic acid synthesis inhibitors, primary screen (AID 463173)
# Details: S. aureus RN4220 wild type/DeltatarO growth, OD600, 18 h, active compounds read low, screened at 18.75 µg/mL (by protocol)
row,SMILES,survival
1,CCOc1cccc2cc(-c3cn4c(n3)sc3ccccc34)c(=O)oc12,72%
2,Cc1ccccc1Cn1nnc2c(=O)[nH]c(C3CCN(C(=O)c4ccccc4)CC3)nc21,17% (active)
3,Cc1cccc(NC(c2cccc(Cl)c2)c2ccc3cccnc3c2O)n1 (stereo not drawn),2% (active)
4,CCOC(=O)N1CCc2c(sc(NCc3sccc3C)c2C(=O)Nc2ccccc2OCC)C1,94%
5,O=C(COCc1cc(-c2ccco2)on1)Nc1ccc(OC(F)(F)F)cc1,92%
6,CC1=C(C(=O)Nc2ccc(C)cc2Cl)C2(CCCCCC2)OC1=O,89%
7,COc1cc(NC(=O)CN2C(=O)c3ccccc3Sc3ccc(C(=O)N4CCCC4)cc32)cc(OC)c1,72%
8,Cc1ccc(-c2nnc(Nc3cccc(Cl)c3)c3ccccc23)cc1S(=O)(=O)N1CCN(C)CC1,87%
9,CCNC(=O)CC1C(=O)N(c2ccc(F)cc2)C(=O)N1CCOC (stereo not drawn),84%
10,CC1CCCCN1C(=O)c1cccc(C(=O)N2CCCCC2C)c1 (stereo not drawn),80%
11,CCC(C(=O)Nc1cc(-c2cn3cccnc3n2)ccc1C)c1ccccc1 (stereo not drawn),91%
12,CCN(CC)CCNC(=O)c1sc2nc(C)cc(C)c2c1-n1cccc1,86%
13,Cc1ccc(N2CC(NC(=O)CCCc3ccccc3)CC2=O)cc1 (stereo not drawn),66%
14,O=C(CN1C(=O)COc2ccc(S(=O)(=O)N3CCCC3)cc21)N1CCN(c2ccc(F)cc2)CC1,80%
15,COC(=O)c1ccc(-n2c(CCC(=O)O)ccc2-c2ccc(C)cc2)cc1,49%
16,O=C(Nc1ccccc1F)C(Cc1ccccc1)n1cccc1 (stereo not drawn),77%
17,Cc1ccc(Cl)cc1N1CCN(C(=O)C2CCN(S(=O)(=O)Cc3ccccc3)CC2)CC1,72%
18,COc1cccc(NC(=O)CC(=O)Nc2ccc3nc4n(c(=O)c3c2)CCCCC4)c1,96%
19,Cc1ccc(CN2CCSc3ccc(C(=O)Nc4ccc(C)cc4)cc32)cc1,105%
20,CCn1cc(C(=O)Nc2cccc(Cl)c2)c2cc(OC)c(OC)cc2c1=O,46% (active)

row,SMILES,survival
1,Cc1cc(C)c(Cn2c(C3CC(=O)N(c4ccc(F)cc4)C3)nc3ccccc32)c(C)c1 (stereo not drawn),91%
2,COc1ccccc1CNc1ccc(-c2nc(-c3ccncc3)no2)cc1[N+](=O)[O-],45% (active)
3,CCOc1ccc(NS(=O)(=O)c2ccc3[nH]cc(C(=O)NCC4CCCO4)c(=O)c3c2)cc1 (stereo not drawn),87%
4,CCCNC(=O)N1CCc2cc(OC)c(OC)cc2C1c1cc2cc3c(cc2[nH]c1=O)OCO3 (stereo not drawn),91%
5,COc1ccccc1N1CCN(C(=O)Cn2c(=O)n3nc(-c4cccc(F)c4)nc3c3ccccc32)CC1,71%
6,COC(=O)c1ccccc1NC(=O)Nc1cccc(OCc2cc(=O)n3cccc(C)c3n2)c1,134%
7,CCCNC(=O)N1CCCN(S(=O)(=O)c2ccc3c(ccn3CC)c2)CC1,79%
8,CCOC(=O)c1c(C)[nH]c(CCC(=O)Nc2cc(Cl)ccc2OC)c1C,94%
9,CCCSCCCNC(=O)CN1C(=O)COc2ccc(S(=O)(=O)N3CCC(C)CC3)cc21,90%
10,Cc1ccc(S(=O)(=O)c2cn(Cc3ccccc3)c3cc(N4CCCC4)c(F)cc3c2=O)cc1,71%
11,COc1cccc(C(=O)N2c3cc(C)ccc3C(C)(c3ccccc3)CC2(C)C)c1 (stereo not drawn),1% (active)
12,O=C(CN1CCCN(Cc2cccc(F)c2)S1(=O)=O)Nc1ccc2c(c1)OCCO2,80%
13,CC(Sc1ncc(S(=O)(=O)c2ccc(C(C)C)cc2)c(N)n1)C(=O)Nc1ccccc1 (stereo not drawn),60%
14,COc1cccc(CNC(=O)CN2C(=O)CCn3nc(-c4cn(C)c5ccccc45)cc32)c1OC,76%
15,Cc1ccc2c(CN3CCN(Cc4ccccc4Cl)CC3)cc(=O)oc2c1,43%
16,Cc1ccc(CNC(=O)CSc2nc3ccsc3c(=O)n2-c2ccc(C(=O)O)cc2)cc1,95%
17,Cc1ccc(Cn2c(=O)n(CCCCC(=O)NCCc3ccc(Cl)cc3)c(=O)c3ccccc32)cc1,96%
18,Cn1cc(S(=O)(=O)c2cccc(Cl)c2)c(=O)c2cc(F)c(N3CCN(c4ccccc4)CC3)cc21,6% (active)
19,Cn1ccc2c(OCC(=O)Nc3ccc(OC(F)(F)F)cc3)cccc2c1=O,95%
20,Cc1c(Cl)cccc1-c1ccc(C(=O)Nc2ccc(F)cc2)o1,1% (active)

row,SMILES,survival
1,CCC(CO)NC(=O)C(=O)Nc1c2c(nn1-c1ccc(F)cc1)CSC2 (stereo not drawn),80%
2,Cc1ccc(Cl)cc1N1CCN(C(=O)c2nn(C)c3c2CS(=O)(=O)c2ccccc2-3)CC1,58% (active)
3,Cc1ccc(S(=O)(=O)Nc2ccc3nc(-c4cccc(Cl)c4)oc3c2)cc1,28% (active)
4,O=c1c2c3c(sc2nnn1Cc1ccc(Br)cc1)CCCC3,37% (active)
5,CC(C)N(Cc1nc(-c2ccc(Cl)cc2)no1)C(=O)c1ccc(C(C)(C)C)cc1,-1% (active)
6,O=S(=O)(c1ccc(F)cc1)N1CCCCC1,86%
7,CCN(CC)c1ccc(-c2nc(-c3ccco3)no2)cc1[N+](=O)[O-],47%
8,Cc1ccc(-n2nc(CO)c(C(=O)NCc3cccs3)n2)cc1,92%
9,O=C(CSc1ncc2c(n1)-c1ccccc1N(Cc1ccc(Cl)cc1)S2(=O)=O)c1ccccc1,144%
10,CCCc1cc(C(=O)Nc2c(C)nn(Cc3ccc(C)cc3)c2C)no1,73%
11,Cc1cc(C)c2c(-n3cccc3)c(C(=O)NCc3cccc(F)c3)sc2n1,66%
12,CCOC(=O)c1noc2ncnc(Nc3cccc(OC)c3)c12,73%
13,COc1ccccc1C(=O)Nc1cccc(OCc2cc(=O)n3c(C)csc3n2)c1,44% (active)
14,O=C(Cn1c(=O)n(-c2ccccc2Cl)c(=O)c2sc3ccccc3c21)NC1CCCCC1,109%
15,O=C(c1ccccc1)N(C(=O)c1ccccc1)c1ccccn1,71%
16,CCOc1ccc(C(=O)NCC(c2ccc3c(c2)OCO3)N2CCN(c3ccc(F)cc3)CC2)cc1 (stereo not drawn),87%
17,O=c1sc2ccccc2n1CCCOc1ccccc1,105%
18,CCSc1nnc2n(-c3cccc(C)c3)c(=O)c3c4c(sc3n12)CCCC4,71%
